Assay results published in PubChem BioAssay AID588432 (Broad Institute, 2011).

Assay: ADP-Glo luciferase interference without Dyrk1A, dose response, artefact control for Dyrk1A inhibitor project, biochemical, luminescence, cherry-pick, set 04 (AID 588432)
Details: ADP-Glo luminescence without kinase, luciferase artifact; series mostly up to 12 µM; activity change, negative = inhibition: at the top concentration;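 active means luciferase inhibitors whose fitted dose curve gives a half-maximal potency within ten times the top tested dose; inconclusive means flat curve with 30 to 70% inhibition, or a poor fit; inactive means the rest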

Activity change, negative = inhibition, inactive:
c1cncc(CNc2nccc(-c3ccc4c(c3)OCO4)n2)c1 6.03%, Cc1csc(CN(C)c2ncnc3ccc(-c4ccc5c(c4)OCO5)cc23)n1 0.986%, Cc1nc(CN(C)c2ncnc3ccc(-c4ccc5c(c4)OCO5)cc23)cs1 4.71%, CCOC(=O)c1ccc(-c2ccc3ncnc(N(C)Cc4sccc4C)c3c2)o1 3.89%, Clc1ccc(CNc2cc(-c3ccc4c(c3)OCO4)ncn2)cc1Cl 3.25%, Clc1ccccc1-c1ccc2ncnc(NCc3ccc4c(c3)OCO4)c2c1 -4.77%, c1cc(-c2ccc3c(c2)OCO3)nc(Nc2ccc3c(c2)OCO3)n1 3.29%, Brc1ccc(CNc2nccc(-c3ccc4c(c3)OCO4)n2)cc1Br -2.75%, CCCNc1ncnc2ccc(-c3ccc4c(c3)OCO4)cc12 -1.35%, c1nc(NCC2CCCC2)c2cc(-c3ccc4c(c3)OCO4)ccc2n1 2.52%, Clc1cccc(-c2ccc3ncnc(NCc4ccc5c(c4)OCO5)c3c2)c1 5.1%, c1coc(CCNc2ncnc3ccc(-c4ccc5c(c4)OCO5)cc23)c1 -5.27%, c1csc(CNc2ncnc3ccc(-c4ccc5c(c4)OCO5)cc23)n1 1.31%, COc1ccc(-c2ccnc(NCc3ccc(Cl)c(Cl)c3)n2)cc1OC 1.42%, O=[N+]([O-])c1cc(Nc2nccc(-c3ccc4c(c3)OCO4)n2)cc(C(F)(F)F)c1 2.67%, Clc1cc(Cl)cc(CNc2nccc(-c3ccc4c(c3)OCO4)n2)c1 -5.52%, Cc1ccsc1CNc1ncnc2ccc(-c3ccc4c(c3)OCO4)cc12 -3.91%, Cc1nc(CNc2ncnc3ccc(-c4ccoc4)cc23)cs1 2.58%
